# Source: PubChem BioAssay
# GLP1R ag = agonists of human GLP-1 receptor; P43220; HEK293 GLP-1R CRE-luciferase, luminescence, 4-6 h; cells express a hypersensitive GLP-1R form; Potency, µM (top dose mostly 45.6 µM), without a hit: at the top dose activation, hits mostly activators; 380,000 compounds, 0.007% hits; AID 624172; also: % of control where 0% means no effect
# Target sequence (P43220 whole entry, looked up): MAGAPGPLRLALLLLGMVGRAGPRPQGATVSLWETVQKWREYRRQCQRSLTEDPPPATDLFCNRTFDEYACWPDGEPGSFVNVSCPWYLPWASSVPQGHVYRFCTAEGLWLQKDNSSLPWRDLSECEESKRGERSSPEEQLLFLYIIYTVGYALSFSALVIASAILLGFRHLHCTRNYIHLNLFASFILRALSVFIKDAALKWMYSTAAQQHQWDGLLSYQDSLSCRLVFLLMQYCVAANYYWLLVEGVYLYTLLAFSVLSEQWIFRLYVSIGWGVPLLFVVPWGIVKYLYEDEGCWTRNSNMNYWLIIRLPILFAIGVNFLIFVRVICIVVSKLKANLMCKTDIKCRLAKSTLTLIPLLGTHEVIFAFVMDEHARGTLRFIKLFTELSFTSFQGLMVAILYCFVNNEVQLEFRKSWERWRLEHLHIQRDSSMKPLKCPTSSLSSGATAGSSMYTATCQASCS
# HEK293 tox = cytotoxicity counter-screen for GLP-1 receptor inverse agonists | HEK293 cAMP-luciferase reporter cells, luminescence, 24 h | Potency, µM (highest dose often 38.3 µM), for the others: at the top dose activity change, negative = inhibition, usual class: inhibitors | 410,000 compounds, 0.13% hits | AID 624418;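 also: loss of luciferase light is scored as toxicity; % is scaled to controls: 0 for no effect and ±100 for the full control effect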
#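 Cells in DMEM/10% Nu serum/1% pen-strep, 1536-well format. Pre-incubated 12 h, dosed with 23 nL compound, incubated a further 24 h. Luciferase detection, 12 min at room temp, luminescence.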
# BRCA1 expr up = BRCA1 expression activation. MCF7-BRCA1-FFLuc reporter, luminescence, 48 h; response scale: scaled: vehicle 0%, 10 µM genistein 100%. Potency, µM (titrated, usually from 46.1 µM), inactives show at the top dose activation, hits mostly activators. 380,000 compounds, 1.1% hits; also: nearly all actives have a fitted effect of over 80% in size
#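 48 h compound treatment of MCF7-BRCA1-FFLuc cells (phenol-red free MEM, 37 °C), then 15 min with luciferase substrate and luminescence imaging.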
# GLP1R inv ag = inverse agonists of human GLP-1 receptor. P43220. HEK293 GLP-1R CRE-luciferase, luminescence, 24 h; GLP-1R form is constitutively active. Potency, µM (top dose mostly 38.3 µM), without a hit: top-dose activity change, negative = inhibition, hits mostly inhibitors. 410,000 compounds, 1.6% hits; also: % is scaled to controls: 0 for no effect and ±100 for the full control effect; nearly all actives have a fitted effect of over 55% in size
#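 Inverse agonism was detected as reduced cAMP-driven luciferase luminescence after 24 h compound treatment. The cells were HEK293 clones expressing constitutively active human GLP-1R with the reporter. Reporter-only and GPR119 cell lines served as counterscreen controls.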
# * hit, by the source's call; ? = inconclusive; nt = no result given; [ ] = remark or other dose. Most compounds without a hit are left out; they make up all but 2.6% or so of the library. Calls follow the shape of the dose curve; as a rule, active = well fitted curve in the direction sought with a large enough effect; inconclusive = small, poorly fitted or top-dose-only effect, or another doubt; inactive = no such curve, though single readings can be large; an effect the other way counts as inactive or inconclusive. Potency is read from the fitted curve at half-maximal effect.
SMILES,GLP1R ag,HEK293 tox,BRCA1 expr up,GLP1R inv ag
O=C(CCN1CCN(c2ccccc2)CC1)Nc1cccc(Br)c1,0%,14%,-7%,11µM*
O=C(c1ccc(S(=O)(=O)Cc2ccccc2Cl)c([N+](=O)[O-])c1)N1CCN(c2ccccn2)CC1,-1%,-4%,-70%,10µM*
CC1(C)CC(=O)C=C(c2ccc(-c3ccccc3)cc2)C1=O,16%,-13%,13µM*,?
CN(C)CCCNC(=O)c1cc2sc3ccccc3c2s1,6%,?,-26%,4µM*
CC1=Nc2cc(C(=O)NC3CCC(C)CC3)ccc2Sc2c(C)ccc(C)c21 (centres undefined),20%,?,-20%,0.79µM*
Cc1ccc2c(=O)c(C(=O)NCc3cccs3)c[nH]c2c1,3%,-4%,11µM*,62%
Cc1cccc(Nc2nc(N3CCOCC3)nc(N3CCOCC3)n2)c1,4%,41%,-52%,5.6µM*
C=CCN1C(=O)C(Cc2ccc(OCC)cc2)S/C1=N\N=C\c1cccs1 (centres undefined),-3%,1%,-8%,10µM*
Cc1oc(-c2ccc(C(=O)NCc3ccc(F)cc3)cc2)nc1CS(=O)c1ccccc1 (centres undefined),nt,-9%,nt,?
COc1ccccc1OCc1cc(C(=O)N2CC3C[C@@H]4CC2C[C@H](C3)C4)no1,15%,-25%,7.9µM*,?
Cc1ccc(-c2[nH]ncc2/C=C(\C#N)C(=O)NC2CCCCC2)cc1,2%,-15%,-80%,7.9µM*
COc1ccc(NC(=O)CNC(=O)c2ccco2)cc1,-1%,9%,?,10%
Cc1ccc(N2CCN(S(=O)(=O)c3cccc4ccccc34)CC2)cc1Cl,-2%,2%,13%,17%
COc1cc(/C=C/C(=O)OCC(=O)Nc2ccc3[nH]c(=O)[nH]c3c2)ccc1OC(F)F,3%,-32%,-4%,6%
O=C(Nc1ccc2c(c1)OCCO2)c1ccccc1,1%,0%,?,?
COc1ccc(N(CC(=O)Nc2cc(Cl)ccc2OC)S(=O)(=O)c2c(C)noc2C)cc1,10%,-26%,-90%,4.5µM*
CCOC(=O)c1c(NC(=S)N2CCN(C)CC2)sc(C)c1-c1ccccc1,-3%,?,8%,1.8µM*
Clc1ccccc1-c1nc(Nc2ccccc2)nc2ccc(Br)cc12,nt,42%,nt,10µM*
O=S(=O)(Nc1nc2ccccc2nc1Nc1cccc(S(=O)(=O)N2CCCCC2)c1)c1ccccc1,-18%,-29%,-83%,11µM*
C/C(=C\C(=O)c1ccc(Cl)cc1)Nc1ccc(N2CCOCC2)cc1,0%,-14%,22%,16%
COc1ccccc1C(=O)Nc1nnc(-c2ccc3c(c2)CCCC3)o1,-3%,11µM*,43%,?
COc1ccccc1C(=O)NC(=O)Nc1c(C)cc(C)cc1C,16%,2%,-1%,?
CC(=O)N1c2ccc(S(=O)(=O)NCC3CCC(C(=O)NCCC(C)C)CC3)cc2CC1C (centres undefined),nt,0%,nt,0%
Cc1ccc(Nc2ncc(C(=O)N3CCN(c4ccc(F)cc4)CC3)c3ccccc23)cc1Cl,-2%,6%,-31%,2.8µM*
CN(CC(=O)Nc1cccc(F)c1)C(=O)CCCNC(=O)c1ccc(Cl)cc1,6%,-6%,11µM*,-1%
SMILES,GLP1R ag,HEK293 tox,BRCA1 expr up,GLP1R inv ag
CC(C)c1cc(C(C)C)c(S(=O)(=O)N2c3ccccc3[C@@]3(Br)C[C@H]4C(=O)N[C@@H](Cc5ccccc5)C(=O)N4[C@@H]23)c(C(C)C)c1,-5%,5%,-52%,5.6µM*
Cc1cc(NC(=O)c2cccc(COc3ccc(Br)cc3)c2)no1,-3%,-35%,?,1µM*
O=C(NCCc1ccccc1)c1ccc([N+](=O)[O-])cc1,-29%,-15%,35%,?
CCn1cc(C(=O)NCCCN(CC(C)C)CC(C)C)c(=O)c2cc(S(=O)(=O)N3CCOCC3)ccc21,4%,-6%,-14%,-1%
COCCNC(=O)C1Cc2c(-c3cccc(NC(C)=O)c3)ccnc2O1 (centres undefined),1%,1%,-21%,-2%
CCc1nc2ccccc2n1CCc1ccccc1,42%,-5%,-4%,?
COc1ccc(NC(=O)CCN2CCN(C/C=C/c3ccccc3)CC2)cc1,5%,-12%,-5%,-18%
O=C(Oc1cccc(/C=N/Nc2nc(Nc3ccccc3)nc(N3CCOCC3)n2)c1)c1ccco1,-4%,28%,-57%,1.8µM*
CC(=O)c1cccc(NC(=O)c2nc(-c3ccccc3)n(-c3ccccc3C)n2)c1,nt,4%,7%,10%
COc1cccc(CNC(=O)Cn2c(=O)ccc3cc(S(=O)(=O)N4CCC(C)CC4)ccc32)c1,4%,-3%,-18%,5%
Fc1ccc(CSc2nnc(-c3ccccn3)o2)cc1,15%,5%,4µM*,-9%
O=C(NC(=S)Nc1ccc(Oc2ccc(Cl)cc2)cc1)c1ccccc1,-6%,?,-25%,13µM*
Cc1ccc(C(=O)NCCc2cccs2)cc1,-3%,3%,?,5µM*
Cc1cc(C)c(NC(=S)NC(NC(=O)c2ccccc2)C(Cl)(Cl)Cl)c(C)c1 (centres undefined),1%,-18%,-80%,?
COc1cccc(-c2csc(NC(=O)Oc3ccccc3)n2)c1,11%,-7%,10µM*,7%
CCN(CC)c1ccc(/C=C(/C#N)c2nc3ccccc3[nH]2)c(OC(C)C)c1,13%,-12%,6%,1.8µM*
CCc1ccccc1NC(=O)C1CCN(c2nn3c(=O)cc(C)nc3s2)CC1,nt,5%,24%,5%
CCOc1ccc(N(CC(=O)Nc2ccc(C)c(C)c2)S(C)(=O)=O)cc1,-2%,-3%,2µM*,-6%
O=C(NCC1CCCO1)Nc1cccc(Cl)c1 (centres undefined),2%,6%,62%,5%
CCc1ccc(NC(=S)NC(=O)CC(C)C)cc1,26%,?,6.3µM*,?
Cc1c(C=NNc2ccccc2)[nH]c(=O)[nH]c1=O,2%,?,-40%,?
O=C1Nc2cc(Cl)ccc2Oc2cc(Oc3ccccc3)ccc21,nt,-16%,nt,?
O=S(=O)(c1cccc2cccnc12)N1CCN(c2ccccc2)CC1,-6%,-15%,3%,-5%
c1ccc2oc(-c3ccn[nH]3)cc2c1,11%,15%,4.5µM*,14%
CCOc1ccc(N=C(/C(C(=O)C(=O)N2CCOCC2)=C(\O)c2ccccc2)c2ccccc2)cc1,-1%,-17%,7.9µM*,-25%
COC(=O)[C@]12CCCCC=C1N(Cc1ccc(Cl)cc1Cl)C(=O)[C@H](CC(=O)NCCC(C)C)C2,-4%,-9%,-24%,?
c1ccc2c(c1)OCC(CN1CCCCC1)O2 (centres undefined),20%,nt,nt,nt
